Source: PubChem BioAssay AID1159524 (National Center for Advancing Translational Sciences (NCATS), 2015)
The whole screen tested about 410,000 compounds, of which about 5,100 (1.2%) were called active. Where a call stands in place of a potency, no number is given. Inconclusive results (about 8%) are left out. This excerpt belongs to a sample that is enriched for actives. A number with no mark means an inactive call. Calls come from the whole dose curve; tested in HEK293T cells.

Assay: High Throughput Screening for Foot and Mouth Disease Virus Antivirals; note: read-out not given here; nearly all actives have a fitted effect of over 45% in size
Settings: FMDV antiviral cell-based qHTS; series mostly up to 57.9 µM
Potency is the fitted concentration of half-maximal effect.

Row | Structure (SMILES) | Potency | activity change, negative = inhibition
1 | Cc1ccc(Cn2cc(CN3CC(N4CCN(C)CC4)CS3(=O)=O)nn2)cc1 (centres undefined) | inactive | 
2 | CCCCCCCC/C=C\CCCCCCCC(=O)OC[C@H](CO)OC(C)=O |  | -19.7% [at 6.7 µM]
3 | CCOC(=O)C(=O)C1C(=O)Nc2ccccc21 (centres undefined) | inactive | 
4 | COCCn1c(=O)c(-c2cccs2)nc2cnc(N3CCN(C)CC3)nc21 | inactive | 
5 | O=C(NCc1cccnc1)c1ccc(CS(=O)(=O)c2ccc(Br)cc2)o1 | inactive | 
6 | CC(C)C(NS(=O)(=O)c1ccc(-c2ccc(Br)cc2)cc1)C(=O)O (centres undefined) | inactive | 
7 | Cc1ccc(S(=O)(=O)N2CCOCC2)cc1NC(=O)c1ccncc1 | inactive | 
8 | COc1ccccc1-c1ccnc(-n2ncc(C(=O)NCCCN3CCOCC3)c2C)n1 | inactive | 
9 | CCCCn1c(=O)c2oc3ccccc3c2n(CC(=O)Nc2ccccc2OC)c1=O | inactive | 
10 | O=C(NCCCN1CCN(c2cccc(Cl)c2)CC1)c1nnc(Cc2ccc(F)cc2Cl)o1 | inactive | 
11 | O=C(c1cccc(Br)c1)N1CCN(Cc2cc(=O)n3nc(-c4ccccc4)sc3n2)CC1 | inactive | 
12 | COCCn1c(=O)c(-c2ccc(OC)cc2)nc2cnc(Oc3cccc(Cl)c3)nc21 | inactive | 
13 | CCCc1nc(SCC(=O)N2CCCC2)c2c(=O)n(C)c(=O)n(C)c2n1 | inactive | 
14 | CC(=O)N1CCC2(CCCN(c3ncccn3)C2)CC1 | inactive | 
15 | O=C(c1cnccn1)N1CCC[C@@]2(CCN(Cc3ccncc3)C2)C1 | inactive | 
16 | CCC(C)[C@@H](N)C(=O)O (some centres undefined) | inactive | 
17 | CCCCc1c(-c2ccc(Br)cc2)ncn1CCc1ccccc1OC | 35.5 µM (active) | 
18 | Cc1ccc2c(C)nc(N3CCCC(C(=O)NC(C)(C)CO)C3)nc2c1 (centres undefined) | inactive | 
19 | COc1ccccc1Cc1c(-c2ccc(Cl)cc2)nc2c3ccccc3ccn12 | inactive | 
20 | N#CC(C#N)=Cc1cc(O)c(O)c([N+](=O)[O-])c1 | inactive | 
21 | CC1=C/C(=N\OS(=O)(=O)c2ccccc2)C=CC1=O | 15.8 µM (active) | 
22 | COc1ccc(NC(=O)CCN2CCN(CCO)CC2)cc1 | inactive | 
23 | COc1ccc(CC(=O)Nc2nc(-c3ccc(F)c(F)c3)cs2)cc1OC | 17.8 µM (active) | 
24 | Cc1ccc(-n2ncc3c(=O)n(Cc4cccc(C(F)(F)F)c4)cnc32)cc1C | inactive | 
25 | O=C(O)CCn1cc(C=C2C(=O)NC(=S)NC2=O)c(-c2cccc(Br)c2)n1 | inactive | 

Row | Structure (SMILES) | Potency | activity change, negative = inhibition
26 | CC[C@H](C)C(=O)N[C@H]1CCCN1C(=O)/C=C/c1ccccc1 | inactive | 
27 | O=c1c(O)c(-c2ccc(O)cc2)oc2ccccc12 | inactive | 
28 | COc1ccc(OC)c(CNC(=O)CN2C(=O)CCn3nc(-c4cn(C)c5ccccc45)cc32)c1 | inactive | 
29 | Cc1ccc(CNC(=O)COC(=O)C2CCC2)cc1 | 31.6 µM (active) | 
30 | CCCCNS(=O)(=O)CCNCc1ccccc1OC | inactive | 
31 | C[C@@H]1C[C@@H]2O[C@H]2/C=C\C=C\C(=O)Cc2c(Cl)c(O)cc(O)c2C(=O)O1 | 0.1 µM (active) | 
32 | CN(C)C(=O)[C@@H]1C[C@@H](Sc2nc3ccccc3[nH]2)CN1Cc1ccc(Cl)cc1 | inactive | 
33 | CCN(CC)c1cc(NC2CCCCC2)c2c3c(onc13)-c1ccccc1C2=O | inactive | 
34 | O=C(CCc1nc(CN2CCN(S(=O)(=O)c3ccc(Br)cc3)CC2)no1)N1CCCCC1 | inactive | 
35 | COc1ccc2[nH]cc(CCNc3ncnc4ccc(-c5ccc(C(=O)N(C)C)cc5)cc34)c2c1 | inactive | 
36 | CCOC(=O)N1CCN(C(=O)C2CCN(c3ncnc4c3sc3cccc(F)c34)CC2)CC1 | 14.1 µM (active) | 
37 | Cc1ccc(CSc2nc3[nH]ncc3c(=O)[nH]2)cc1 | inactive | 
38 | CCOC(=O)c1[nH]c(C)c(CCC(=O)N2CCN(c3ccccc3)CC2)c1C | inactive | 
39 | CN(C)C1CN(Cc2cn(Cc3ccccc3)nn2)S(=O)(=O)C1 (centres undefined) | inactive | 
40 | CC1CCCN(Cc2nc3c(c(=O)n(C)c(=O)n3C)n2CC(=O)c2ccccc2)C1 (centres undefined) | inactive | 
41 | Cc1[nH]c2ccccc2c1/C=C(/C#N)C(=O)NC(C)C | inactive | 
42 | CC(C)OC(=O)c1ccc(NCc2cc(O)ccc2O)cc1Cl | 8.91 µM (active) | 
43 | O=c1c(-c2cc(F)cc(F)c2)nc2cnc(Oc3ccccc3)nc2n1C[C@H]1CCCO1 | inactive | 
44 | CCN1CCN(c2ncc3c(n2)CC(c2ccccc2O)CC3=O)CC1 (centres undefined) | inactive | 
45 | Cc1cccc(NC(=O)Cn2c(C(F)(F)F)nc3ccccc32)c1C | inactive | 
46 | Cc1ccc(NC(=O)N2CCC(C(=O)NCc3ccc(F)cc3)CC2)cc1 | 7.08 µM (active) | 
47 | CCCS(=O)(=O)NCc1c(C)ncc2c1CCN(C(=O)c1ccc(F)c(F)c1)C2 | inactive | 
48 | CCc1ccc(-n2c(SCc3cc(=O)n4cc(Br)ccc4n3)nc3[nH]ncc3c2=O)cc1 | 31.6 µM (active) | 
49 | COc1ccc(CNc2ncncc2-c2ccccc2C)c(OC)c1 | inactive | 
50 | N#C/C(=C\c1ccccc1F)c1nc2ccccc2c(=O)[nH]1 | inactive | 

Row | Structure (SMILES) | Potency | activity change, negative = inhibition
51 | CCc1nc2c(OCc3ccc(Cl)cc3Cl)cccn2c1N(C)C(=O)C(C)C | 31.6 µM (active) | 
52 | CC1CCC(N2CC(=O)N(CCC3=CCCCC3)C(c3ccc(F)cc3)C2=O)CC1 (centres undefined) | inactive | 
53 | COCCN(C(=O)CCC(=O)Nc1ccccn1)C(C(=O)NCCC(C)C)c1ccc(OC)cc1 (centres undefined) | inactive | 
54 | CC(=O)NC(c1ccccc1)c1nc(-c2ccccc2C)cs1 (centres undefined) | inactive | 
55 | CC(C)C1=CC2=CC[C@@H]3[C@](C)(CO)CCC[C@]3(C)C2CC1 (some centres undefined) | inactive | 
56 | CSc1ccccc1N1CCN(CCCCCC(=O)NC2CCCc3ccccc32)CC1 (centres undefined) | inactive | 
57 | CCC(C)(C)c1ccc(OCC(=O)N(C)C)c(C(C)(C)CC)c1 | 31.6 µM (active) | 
58 | Cc1sc2ncnc(SCC(=O)NC3CCS(=O)(=O)C3)c2c1C (centres undefined) | inactive | 
59 | CCOCCn1ccc2c(OCC(=O)NCc3ccc(C)cc3)cccc2c1=O | inactive | 
60 | CN(C)S(=O)(=O)c1ccc(NC(=O)COC(=O)c2n[nH]c3ccccc23)cc1 | 22.4 µM (active) | 
61 | CS(=O)(=O)N1CCC2(CC1)CN(Cc1ccccc1)C2 | inactive | 
62 | CSCCC(NS(=O)(=O)c1ccc(C)cc1)C(=O)NCCc1c[nH]c2ccccc12 (centres undefined) | inactive | 
63 | COc1ccc(CCNc2cc(N3CCN(C(=O)c4ccccc4OC)CC3)ccc2[N+](=O)[O-])cc1OC | 8.91 µM (active) | 
64 | COc1cccc(-c2nc3ccc(N4CCN(C)CC4)cc3[nH]2)c1 | 14.1 µM (active) | 
65 | Nc1nc2c(nc(Cl)n2C2OC(CO)C(O)C2O)c(=O)[nH]1 (centres undefined) | inactive | 
66 | Cc1nc2cnc(N3CCN(C)CC3)nc2n(C[C@H]2CCCO2)c1=O | inactive | 
67 | Cc1ccc2nc(NC(=O)C3CCN(S(=O)(=O)c4ccc5c(c4)oc(=O)n5C)CC3)sc2c1 | 12.6 µM (active) | 
68 | CCOc1ccc(C(=O)Nc2ccc3nc4c(c(Nc5ccccc5OC)c3c2)CCCC4)cc1 | inactive | 
69 | CO[C@H]1[C@H](NC(=O)C(C)C)c2ccccc2C12CCN(Cc1cnc(N(C)C)s1)CC2 | inactive | 
70 | COc1ccc2[nH]cc(CCNCc3ccc(Br)cc3)c2c1 | inactive | 
71 | COCCNc1cc(-c2c(C)noc2C)ncn1 | inactive | 
72 | CCOc1ccc(N/C=C/C(=O)c2ccccc2)cc1 | 10 µM (active) | 
73 | CCOC(=O)[C@]12Cc3ccccc3[C@H]1N(C1CCCCC1)C(=O)c1cc(OC)ccc12 | 10 µM (active) | 
74 | COc1ccc(-c2ccc(OC(=O)NC3CCS(=O)(=O)C3)cc2)cc1 (centres undefined) | inactive | 
75 | CC(=CCOc1ccc2ccc(=O)oc2c1)C1=CC(=O)C(C)(C)O1 | 28.2 µM (active) | 

Row | Structure (SMILES) | Potency | activity change, negative = inhibition
76 | COc1ccc(CNC(=O)/C(C#N)=C/c2cccc(OC)c2OC)cc1 | 22.4 µM (active) | 
77 | COc1ccccc1C(=O)Nc1c(C(=O)N(C)Cc2ccccc2)sc2nc(C)c(Cl)c(C)c12 | inactive | 
78 | CCOC(=O)N1CCN(C(=O)C2CCCN(c3ncnc4c3sc3cccc(F)c34)C2)CC1 (centres undefined) | inactive | 
79 | Cc1sc2ncnc(SCC(=O)Nc3ccc(CN4CCCC4)cc3)c2c1C | inactive | 
80 | CCc1ccccc1N1C(=O)CN(S(=O)(=O)CC)CC1(C)C(=O)NC1CCCCC1 (centres undefined) | inactive | 
81 | COc1ccc(-c2cn3nc(N4CCCC(C(=O)NCCCOC(C)C)C4)sc3n2)cc1 (centres undefined) | inactive | 
82 | COc1ccc(Oc2ncc3nc(-c4ccc(F)cc4)c(=O)n(C)c3n2)cc1 | inactive | 
83 | CC(=O)c1ccc(NC(=O)CSc2nnc(NC(=O)Nc3ccccc3)s2)cc1 | inactive | 
84 | O=S(=O)(c1cccc(-c2nnc3n2CCCCC3)c1)N1CCOCC1 | inactive | 
85 | CN(CCO)c1ccc(/C=N/Nc2nncc3ccccc23)cc1 | 10 µM (active) | 
86 | C[N+](C)(C)CCCCCNCC12CC3CC(CC(C3)C1)C2 | inactive | 
87 | CC(C)NC(=O)N1CC[C@@]2(CCCN(C(=O)c3cccc(F)c3)C2)C1 | inactive | 
88 | O=c1c(-c2ccc(F)cc2)nc2cnc(N3CCNCC3)nc2n1Cc1cccs1 | inactive | 
89 | COc1ccc(C(=O)N2CCC[C@@]3(CCN(C(=O)NC(C)C)C3)C2)cc1 | inactive | 
90 | Cc1ccc2cc(CCNC(=O)c3c(-c4ccccc4Cl)noc3C)c(=O)[nH]c2c1 | inactive | 
91 | COc1cccc(-n2cc(C(=O)NCc3cccc(Cl)c3)c3ccccc3c2=O)c1 | inactive | 
92 | Cc1oc(-c2cccc(NC(=O)c3ccccc3)c2)nc1CNC(=O)c1cnc2ccccn2c1=O | inactive | 
93 | COc1ccc(Nc2ncnc3ccc(Br)cc23)c(OC)c1 | 3.98 µM (active) | 
94 | c1ccc(CN2CCN(Cc3ccc4c(c3)CN(Cc3c[nH]c5ccccc35)CCO4)CC2)nc1 | inactive | 
95 | CC(C)c1nnc(NC(=O)COC(=O)/C=C/c2ccc([N+](=O)[O-])cc2)s1 | inactive | 
96 | O=c1c2ccccc2nc2n1C(CSCc1cccc(C(F)(F)F)c1)CS2 (centres undefined) | 5.62 µM (active) | 
97 | COc1ccc(Cl)cc1-n1c(CCC(=O)O)ccc1-c1ccc(C)cc1 | inactive | 
98 | CCOC(=O)C(=Cc1ccccc1)C(=O)c1ccccc1 | 8.91 µM (active) | 
99 | COC(=O)c1ccccc1NC(=O)c1ccc2c(=O)n3c(nc2c1)CCCCC3 | inactive | 
